Experimental data as given in publication PMC7862700, “An all-to-all approach to the identification of sequence-specific readers for epigenetic DNA modifications on cytosine”.

Tests used:
Experiment in all cases: DAPPL (digital affinity profiling via proximity ligation, sequencing); 10 mM Tris-HCl pH 7.5, 50 mM NaCl, 1 mM DTT, 4% glycerol, room temperature, 30 min; GST-TFs on glutathione beads, 16-mer random dsDNA library, 0.1% formaldehyde crosslink after washing; high values mean tight binding
FEV = target: T1, FEV (Homo sapiens, UniProt Q99581 1-238); conditions: protein: recombinant; tags: N-terminal GST; dsDNA, one strand shown
T1 sequence: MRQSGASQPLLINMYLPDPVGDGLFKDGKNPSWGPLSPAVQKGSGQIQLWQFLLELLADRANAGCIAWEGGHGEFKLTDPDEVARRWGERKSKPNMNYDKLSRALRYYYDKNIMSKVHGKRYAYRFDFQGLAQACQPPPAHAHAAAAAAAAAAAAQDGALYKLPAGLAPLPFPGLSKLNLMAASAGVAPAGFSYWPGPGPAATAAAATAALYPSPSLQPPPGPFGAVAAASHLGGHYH
Outline: (§1)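 GST fusions of human transcription factors were expressed in yeast and captured with glutathione beads. Once given DNA barcodes and pooled alongside a tag-only sample, they were incubated for 30 min at room temperature with 200 nmole of a random double-stranded 16-mer DNA library in Tris/NaCl/DTT/glycerol buffer, then washed, crosslinked (0.1% formaldehyde), proximity-ligated, PCR-amplified and sequenced on an Illumina NextSeq500. The binding signal of each hexamer is its read frequency for a factor divided by its frequency for the tag-only sample.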

ETV5 = ETV5 (Homo sapiens, UniProt P41161 1-510); conditions: protein: recombinant; tags: N-terminal GST; dsDNA, one strand shown
Outline: as §1

HSF1 = HSF1 (Homo sapiens, UniProt Q00613 1-529); conditions: protein: recombinant; tags: N-terminal GST; chain copies: 3; dsDNA, one strand shown
Outline: as §1

SPIC = target: T2, SPIC (Homo sapiens, UniProt Q8N5J4 1-248); conditions: protein: recombinant; tags: N-terminal GST; dsDNA, one strand shown
T2 sequence: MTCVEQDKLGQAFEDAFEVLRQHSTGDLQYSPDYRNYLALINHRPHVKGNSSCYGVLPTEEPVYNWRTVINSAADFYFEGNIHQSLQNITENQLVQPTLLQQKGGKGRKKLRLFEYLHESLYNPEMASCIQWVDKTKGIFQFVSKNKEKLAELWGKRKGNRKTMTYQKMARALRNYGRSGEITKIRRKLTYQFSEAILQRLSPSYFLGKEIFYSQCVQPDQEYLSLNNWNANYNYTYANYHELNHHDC
Outline: as §1

ELF4 = ELF4 (Homo sapiens, UniProt Q99607 1-663); conditions: protein: recombinant; tags: N-terminal GST; dsDNA, one strand shown
Outline: as §1

ELK4 = target: T3, ELK4 (Homo sapiens, UniProt P28324-2 1-405); conditions: protein: recombinant; tags: N-terminal GST; dsDNA, one strand shown
T3 sequence: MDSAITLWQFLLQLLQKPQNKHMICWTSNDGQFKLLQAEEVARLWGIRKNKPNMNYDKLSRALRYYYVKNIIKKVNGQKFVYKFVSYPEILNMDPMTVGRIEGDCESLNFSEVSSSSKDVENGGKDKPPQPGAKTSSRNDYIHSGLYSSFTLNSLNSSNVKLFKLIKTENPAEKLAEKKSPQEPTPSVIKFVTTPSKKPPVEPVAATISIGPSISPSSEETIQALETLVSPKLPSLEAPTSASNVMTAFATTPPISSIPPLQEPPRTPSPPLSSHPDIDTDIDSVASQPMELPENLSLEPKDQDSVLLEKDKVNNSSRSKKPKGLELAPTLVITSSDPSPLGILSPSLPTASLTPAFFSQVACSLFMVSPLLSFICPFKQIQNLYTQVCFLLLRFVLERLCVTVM
Outline: as §1

ELF3 = target: T4, ELF3 (Homo sapiens, UniProt P78545 1-371); conditions: protein: recombinant; tags: N-terminal GST; dsDNA, one strand shown
T4 sequence: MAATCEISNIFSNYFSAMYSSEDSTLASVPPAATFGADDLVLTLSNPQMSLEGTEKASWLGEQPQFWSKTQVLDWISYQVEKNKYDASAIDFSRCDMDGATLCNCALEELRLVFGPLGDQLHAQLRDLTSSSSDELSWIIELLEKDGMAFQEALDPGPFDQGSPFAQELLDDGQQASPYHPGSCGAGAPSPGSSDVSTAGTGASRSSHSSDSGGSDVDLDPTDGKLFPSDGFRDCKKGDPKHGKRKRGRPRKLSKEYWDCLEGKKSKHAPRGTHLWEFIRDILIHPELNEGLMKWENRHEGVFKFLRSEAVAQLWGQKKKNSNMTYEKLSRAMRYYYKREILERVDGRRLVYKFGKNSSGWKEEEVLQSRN
Outline: as §1

CRX = CRX (Homo sapiens, UniProt O43186 1-299); conditions: protein: recombinant; tags: N-terminal GST; dsDNA, one strand shown
Outline: as §1

ETV1 = ETV1 (Homo sapiens, UniProt P50549 1-477); conditions: protein: recombinant; tags: N-terminal GST; dsDNA, one strand shown
Outline: as §1

ERF = target: T5, ERF (Homo sapiens, UniProt P50548 1-548); conditions: protein: recombinant; tags: N-terminal GST; dsDNA, one strand shown
T5 sequence: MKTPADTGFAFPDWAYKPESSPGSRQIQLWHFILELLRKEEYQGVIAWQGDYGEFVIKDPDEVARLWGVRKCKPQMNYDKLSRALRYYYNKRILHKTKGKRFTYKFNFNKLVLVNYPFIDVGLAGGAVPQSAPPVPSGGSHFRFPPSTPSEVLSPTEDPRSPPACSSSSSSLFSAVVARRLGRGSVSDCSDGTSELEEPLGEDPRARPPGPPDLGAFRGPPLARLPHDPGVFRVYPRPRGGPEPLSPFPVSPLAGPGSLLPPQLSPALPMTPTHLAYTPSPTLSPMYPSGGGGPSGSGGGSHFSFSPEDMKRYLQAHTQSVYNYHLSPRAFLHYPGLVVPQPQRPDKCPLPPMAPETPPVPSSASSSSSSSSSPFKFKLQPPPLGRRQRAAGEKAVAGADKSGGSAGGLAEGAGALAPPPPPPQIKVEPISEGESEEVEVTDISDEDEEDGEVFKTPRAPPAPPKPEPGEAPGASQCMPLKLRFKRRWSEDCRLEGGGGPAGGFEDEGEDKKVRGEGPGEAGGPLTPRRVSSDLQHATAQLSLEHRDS
Outline: as §1

ETV3L = target: T6, ETV3L (Homo sapiens, UniProt Q6ZN32 1-361); conditions: protein: recombinant; tags: N-terminal GST; dsDNA, one strand shown
T6 sequence: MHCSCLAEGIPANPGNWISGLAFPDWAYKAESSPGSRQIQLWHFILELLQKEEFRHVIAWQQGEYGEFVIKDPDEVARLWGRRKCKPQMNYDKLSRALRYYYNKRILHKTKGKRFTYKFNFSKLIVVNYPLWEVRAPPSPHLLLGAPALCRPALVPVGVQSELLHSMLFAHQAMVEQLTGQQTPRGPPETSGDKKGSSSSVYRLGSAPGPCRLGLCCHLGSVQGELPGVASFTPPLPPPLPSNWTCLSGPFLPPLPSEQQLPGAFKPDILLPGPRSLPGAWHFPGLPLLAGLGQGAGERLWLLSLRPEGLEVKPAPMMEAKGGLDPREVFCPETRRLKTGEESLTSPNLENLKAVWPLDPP
Outline: as §1

ETS2 = target: T7, ETS2 (Homo sapiens, UniProt P15036 1-469); conditions: protein: recombinant; tags: N-terminal GST; dsDNA, one strand shown
T7 sequence: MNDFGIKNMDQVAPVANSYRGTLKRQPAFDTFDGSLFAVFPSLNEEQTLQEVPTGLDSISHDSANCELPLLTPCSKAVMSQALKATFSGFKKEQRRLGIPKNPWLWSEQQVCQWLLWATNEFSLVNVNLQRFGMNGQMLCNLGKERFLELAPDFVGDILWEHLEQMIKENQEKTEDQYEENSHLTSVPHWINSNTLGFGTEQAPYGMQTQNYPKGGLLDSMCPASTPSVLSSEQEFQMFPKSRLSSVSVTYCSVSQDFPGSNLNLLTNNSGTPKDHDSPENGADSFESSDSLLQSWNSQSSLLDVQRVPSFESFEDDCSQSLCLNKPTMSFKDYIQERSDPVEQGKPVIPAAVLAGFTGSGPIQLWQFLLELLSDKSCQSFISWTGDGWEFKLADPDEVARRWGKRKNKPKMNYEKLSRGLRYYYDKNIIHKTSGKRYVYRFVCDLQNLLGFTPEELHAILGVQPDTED
Outline: as §1

SPDEF = target: T8, SPDEF (Homo sapiens, UniProt O95238 1-335); conditions: protein: recombinant; tags: N-terminal GST; dsDNA, one strand shown
T8 sequence: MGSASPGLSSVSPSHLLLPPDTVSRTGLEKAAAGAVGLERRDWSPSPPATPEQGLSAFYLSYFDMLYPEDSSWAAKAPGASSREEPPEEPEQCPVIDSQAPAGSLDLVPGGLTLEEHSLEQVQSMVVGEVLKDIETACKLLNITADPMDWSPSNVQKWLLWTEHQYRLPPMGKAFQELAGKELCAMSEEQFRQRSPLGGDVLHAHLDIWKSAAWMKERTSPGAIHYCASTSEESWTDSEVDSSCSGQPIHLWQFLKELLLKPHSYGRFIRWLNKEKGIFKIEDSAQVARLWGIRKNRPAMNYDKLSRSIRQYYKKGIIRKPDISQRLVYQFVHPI
Outline: as §1

ETV7 = target: T9, ETV7 (Homo sapiens, UniProt Q9Y603 1-341); conditions: protein: recombinant; tags: N-terminal GST; dsDNA, one strand shown
T9 sequence: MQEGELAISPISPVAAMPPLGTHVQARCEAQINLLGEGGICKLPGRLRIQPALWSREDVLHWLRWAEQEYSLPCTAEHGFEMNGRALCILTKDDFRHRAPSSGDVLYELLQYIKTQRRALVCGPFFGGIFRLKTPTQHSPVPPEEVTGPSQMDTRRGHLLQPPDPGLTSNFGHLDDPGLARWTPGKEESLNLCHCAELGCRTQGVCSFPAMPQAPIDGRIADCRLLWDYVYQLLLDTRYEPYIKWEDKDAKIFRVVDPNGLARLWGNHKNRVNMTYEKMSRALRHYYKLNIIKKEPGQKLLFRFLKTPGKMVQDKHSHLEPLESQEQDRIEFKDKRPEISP
Outline: as §1

ELF5 = target: T10, ELF5 (Homo sapiens, UniProt Q9UKW6-2 1-255); conditions: protein: recombinant; tags: N-terminal GST; dsDNA, one strand shown
T10 sequence: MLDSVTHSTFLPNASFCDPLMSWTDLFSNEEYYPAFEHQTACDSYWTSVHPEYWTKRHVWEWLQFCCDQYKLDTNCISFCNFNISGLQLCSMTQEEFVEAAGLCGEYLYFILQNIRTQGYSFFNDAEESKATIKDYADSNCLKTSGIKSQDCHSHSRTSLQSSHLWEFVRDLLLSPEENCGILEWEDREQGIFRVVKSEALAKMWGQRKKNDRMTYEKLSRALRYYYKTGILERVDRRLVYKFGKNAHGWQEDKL
Outline: as §1

ETV3 = target: T11, ETV3 (Homo sapiens, UniProt P41162-2 1-143); conditions: protein: recombinant; tags: N-terminal GST; dsDNA, one strand shown
T11 sequence: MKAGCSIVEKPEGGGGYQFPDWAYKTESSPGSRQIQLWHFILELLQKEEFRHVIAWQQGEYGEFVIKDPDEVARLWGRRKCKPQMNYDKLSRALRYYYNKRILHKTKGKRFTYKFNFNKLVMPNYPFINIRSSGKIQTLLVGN
Outline: as §1

ETV6 = ETV6 (Homo sapiens, UniProt P41212 1-452); conditions: protein: recombinant; tags: N-terminal GST; dsDNA, one strand shown
Outline: as §1

ETV5, sequence (P41161 whole entry): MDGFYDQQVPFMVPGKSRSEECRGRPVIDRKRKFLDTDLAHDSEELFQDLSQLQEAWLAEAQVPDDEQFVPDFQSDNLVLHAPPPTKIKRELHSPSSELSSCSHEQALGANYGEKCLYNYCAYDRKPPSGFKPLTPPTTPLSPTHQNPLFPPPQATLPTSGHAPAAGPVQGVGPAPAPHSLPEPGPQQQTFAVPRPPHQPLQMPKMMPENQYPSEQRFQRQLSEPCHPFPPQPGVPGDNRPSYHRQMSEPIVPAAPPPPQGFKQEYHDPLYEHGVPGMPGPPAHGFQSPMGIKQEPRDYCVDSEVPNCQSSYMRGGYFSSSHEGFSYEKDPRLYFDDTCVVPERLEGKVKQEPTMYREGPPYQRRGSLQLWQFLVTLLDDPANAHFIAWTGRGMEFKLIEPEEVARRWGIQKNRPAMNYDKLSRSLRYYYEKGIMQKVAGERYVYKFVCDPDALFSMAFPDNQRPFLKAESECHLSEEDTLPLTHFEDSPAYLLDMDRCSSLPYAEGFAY
HSF1, sequence (Q00613 whole entry): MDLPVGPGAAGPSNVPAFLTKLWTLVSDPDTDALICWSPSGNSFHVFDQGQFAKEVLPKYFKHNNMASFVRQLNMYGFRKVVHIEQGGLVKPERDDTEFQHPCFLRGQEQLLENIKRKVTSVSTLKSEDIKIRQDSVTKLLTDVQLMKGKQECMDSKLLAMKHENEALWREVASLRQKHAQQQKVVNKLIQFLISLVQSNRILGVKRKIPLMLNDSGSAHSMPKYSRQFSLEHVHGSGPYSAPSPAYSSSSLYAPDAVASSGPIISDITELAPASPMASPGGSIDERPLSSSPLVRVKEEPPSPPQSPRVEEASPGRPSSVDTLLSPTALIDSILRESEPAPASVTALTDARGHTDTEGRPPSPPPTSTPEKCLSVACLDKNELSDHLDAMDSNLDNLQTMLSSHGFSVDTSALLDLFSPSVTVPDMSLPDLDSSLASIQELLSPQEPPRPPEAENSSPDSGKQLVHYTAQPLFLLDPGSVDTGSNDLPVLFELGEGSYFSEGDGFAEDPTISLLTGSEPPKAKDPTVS
ETV6, sequence (P41212 whole entry): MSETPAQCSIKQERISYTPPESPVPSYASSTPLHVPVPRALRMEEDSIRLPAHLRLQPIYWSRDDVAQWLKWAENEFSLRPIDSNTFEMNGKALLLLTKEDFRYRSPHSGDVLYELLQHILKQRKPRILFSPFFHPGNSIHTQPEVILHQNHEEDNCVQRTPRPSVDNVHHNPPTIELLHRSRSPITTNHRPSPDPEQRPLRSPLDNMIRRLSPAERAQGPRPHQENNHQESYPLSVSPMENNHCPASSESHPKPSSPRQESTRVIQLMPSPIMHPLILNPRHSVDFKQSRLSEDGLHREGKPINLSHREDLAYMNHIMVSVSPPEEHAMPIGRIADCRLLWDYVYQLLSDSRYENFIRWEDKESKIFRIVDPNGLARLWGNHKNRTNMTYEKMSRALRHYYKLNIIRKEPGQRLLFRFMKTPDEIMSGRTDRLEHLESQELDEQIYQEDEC
ETV1, sequence (P50549 whole entry): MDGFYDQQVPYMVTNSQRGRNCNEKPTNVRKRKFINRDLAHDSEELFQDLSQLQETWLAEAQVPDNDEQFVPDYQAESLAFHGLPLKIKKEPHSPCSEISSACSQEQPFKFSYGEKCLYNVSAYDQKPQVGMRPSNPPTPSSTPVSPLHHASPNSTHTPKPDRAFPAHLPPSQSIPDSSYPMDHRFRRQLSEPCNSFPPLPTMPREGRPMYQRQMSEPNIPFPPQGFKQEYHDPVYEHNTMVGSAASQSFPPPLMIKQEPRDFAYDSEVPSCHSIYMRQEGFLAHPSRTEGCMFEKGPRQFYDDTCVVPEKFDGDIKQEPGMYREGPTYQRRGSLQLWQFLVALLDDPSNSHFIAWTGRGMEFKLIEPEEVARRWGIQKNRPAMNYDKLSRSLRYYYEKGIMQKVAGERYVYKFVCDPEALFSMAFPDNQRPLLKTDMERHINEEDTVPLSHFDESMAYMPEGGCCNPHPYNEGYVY
ELF4, sequence (Q99607 whole entry): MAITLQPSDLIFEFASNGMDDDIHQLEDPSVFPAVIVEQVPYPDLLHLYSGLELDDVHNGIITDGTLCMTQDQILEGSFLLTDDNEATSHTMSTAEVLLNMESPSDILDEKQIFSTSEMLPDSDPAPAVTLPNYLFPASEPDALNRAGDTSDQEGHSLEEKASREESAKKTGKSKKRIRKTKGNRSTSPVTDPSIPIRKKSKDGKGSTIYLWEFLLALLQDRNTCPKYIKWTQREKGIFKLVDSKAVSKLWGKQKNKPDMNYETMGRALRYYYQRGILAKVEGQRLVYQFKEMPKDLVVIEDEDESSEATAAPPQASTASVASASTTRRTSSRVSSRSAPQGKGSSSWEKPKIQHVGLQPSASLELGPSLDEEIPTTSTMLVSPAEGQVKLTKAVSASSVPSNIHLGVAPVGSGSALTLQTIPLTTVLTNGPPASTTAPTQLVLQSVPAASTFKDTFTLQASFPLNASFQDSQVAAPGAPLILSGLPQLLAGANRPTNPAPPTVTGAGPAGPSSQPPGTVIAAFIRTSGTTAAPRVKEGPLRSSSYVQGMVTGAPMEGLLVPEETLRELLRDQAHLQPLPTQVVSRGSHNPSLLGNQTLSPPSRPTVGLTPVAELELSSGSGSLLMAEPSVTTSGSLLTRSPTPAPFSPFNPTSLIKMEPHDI
CRX, sequence (O43186 whole entry): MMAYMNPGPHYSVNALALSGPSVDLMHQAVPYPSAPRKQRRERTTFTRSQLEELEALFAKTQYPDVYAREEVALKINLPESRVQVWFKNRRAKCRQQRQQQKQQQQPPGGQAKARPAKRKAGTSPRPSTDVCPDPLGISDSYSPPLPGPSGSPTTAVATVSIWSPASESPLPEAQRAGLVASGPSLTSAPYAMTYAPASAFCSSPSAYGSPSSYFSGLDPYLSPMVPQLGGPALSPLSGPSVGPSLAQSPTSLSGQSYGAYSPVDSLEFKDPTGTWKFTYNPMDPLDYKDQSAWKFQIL

Sequence	binding signal (FEV)	binding signal (ETV5)	binding signal (HSF1)	binding signal (SPIC)	binding signal (ELF4)	binding signal (ELK4)	binding signal (ELF3)	binding signal (CRX)	binding signal (ETV1)	binding signal (ERF)	binding signal (ETV3L)	binding signal (ETS2)	binding signal (SPDEF)	binding signal (ETV7)	binding signal (ELF5)	binding signal (ETV3)	binding signal (ETV6)
GGTACT	1.28 fold enrichment (6-mer frequency, TF over GST control)	1.39 fold enrichment (6-mer frequency, TF over GST control)	1.05 fold enrichment (6-mer frequency, TF over GST control)	1.24 fold enrichment (6-mer frequency, TF over GST control)	1.24 fold enrichment (6-mer frequency, TF over GST control)	1.19 fold enrichment (6-mer frequency, TF over GST control)	1.03 fold enrichment (6-mer frequency, TF over GST control)	1.05 fold enrichment (6-mer frequency, TF over GST control)	1.26 fold enrichment (6-mer frequency, TF over GST control)	1.38 fold enrichment (6-mer frequency, TF over GST control)	1.3 fold enrichment (6-mer frequency, TF over GST control)	1.31 fold enrichment (6-mer frequency, TF over GST control)	1.31 fold enrichment (6-mer frequency, TF over GST control)	1.2 fold enrichment (6-mer frequency, TF over GST control)	1.28 fold enrichment (6-mer frequency, TF over GST control)	1.24 fold enrichment (6-mer frequency, TF over GST control)	1.16 fold enrichment (6-mer frequency, TF over GST control)
AACGTT	1.08 fold enrichment (6-mer frequency, TF over GST control)	1.07 fold enrichment (6-mer frequency, TF over GST control)	1.32 fold enrichment (6-mer frequency, TF over GST control)	1.23 fold enrichment (6-mer frequency, TF over GST control)	1.14 fold enrichment (6-mer frequency, TF over GST control)	1.02 fold enrichment (6-mer frequency, TF over GST control)	1.05 fold enrichment (6-mer frequency, TF over GST control)	1.02 fold enrichment (6-mer frequency, TF over GST control)	1.1 fold enrichment (6-mer frequency, TF over GST control)		1.11 fold enrichment (6-mer frequency, TF over GST control)	1.17 fold enrichment (6-mer frequency, TF over GST control)	1.12 fold enrichment (6-mer frequency, TF over GST control)	1.1 fold enrichment (6-mer frequency, TF over GST control)	1.16 fold enrichment (6-mer frequency, TF over GST control)	1.11 fold enrichment (6-mer frequency, TF over GST control)	1.19 fold enrichment (6-mer frequency, TF over GST control)
